Laboratory results from PubChem BioAssay (NCATS).
Results filed as inconclusive are left out. Calls of active or inactive are those of the source. Calls follow the shape of the dose curve; as a rule, active = well fitted inhibition curve with a large enough effect; inconclusive = small, poorly fitted or top-dose-only effect; inactive = flat fitted curve, though single readings scatter. Where a SMILES comes first, the peptide text is derived from it.

test system: NIH3T3; experiment: qHTS assay to identify novel small-molecules to repurpose for Merkel cell carcinoma treatment (AID 1296009); settings: MCC and control cell lines, CellTiter-Glo viability, 72 h; at 44.8 µM (top of the series) unless noted; also: nearly all actives have a fitted effect of over 60% in size
Text: MCC is a rare and aggressive neuroendocrine skin cancer with limited treatment options. Approximately 80% of MCCs have the Merkel cell polyomavirus (MCPyV) DNA integrated into the host genome (virus-positive: VP-MCC) and viral oncogenes drive oncogenesis. The remaining MCCs are virus-negative (VN-MCC) and are caused by UV mutagenesis. To identify novel treatments for VP-MCC and/or VN-MCC we screened three VP-MCC cell lines (WAGA, MKL-1, MKL-2), three VN-MCC cell lines (MCC-13, MCC-26, UISO), and four immortalized, non-transformed control cell lines (HaCaT, HEK293T, CRL7250, NIH-3T3) against ~2,400 compounds in the NCGC Pharmaceutical Collection (NPC) and ~1,900 compounds in the Mechanism Interrogation PlatE (MiPE). Using cell viability as a readout (CellTiter-Glo assay) we found both overlapping and distinct drugs that can be repurposed for the treatment of VP-MCC and VN-MCC.
A high-throughput screen was conducted in 1536-well white flat bottom plates (Corning) on a Kalypsys robotic system. Cell lines WAGA, MKL-1, MKL-2, MCC-13, MCC-26, UISO, HaCaT, HEK293T, CRL7250, and NIH-3T3 were screened against 2 small molecule annotated drug libraries NPC and MIPE in dose response (8 and 11 pt. respectively) measuring cell viability after 72 hours of incubation. […] A 1,536 pintool (Kalypsys) was used to transfer 23 nL of compound in DMSO to the 1,536-well assay plates. After 72 hr incubation at 37 degree celsius, 2.5 uL of CellTiter-Glo (Promega) was dispensed into each well using a BiorapTR. Plates were incubated at room temperature for 10 min, transferred to a ViewLux (PerkinElmer) and the luminescence was recorded using an exposure time of 2 seconds. Relative luminescence units (RLUs) were normalized to in-plate controls (no cells as a positive (cytotoxicity) control, DMSO as negative control) and the normalized data was processed using NCATS in-house software.

Compound | outcome
CC1=C2C(=O)C=C(CO[C@@H]3O[C@H](CO)[C@@H](O)[C@H](O)[C@H]3O)[C@@H]2[C@H]2OC(=O)[C@H](C)[C@@H]2CC1 | inactive [at 17.4 µM]
CC1CC2OCC3(O)CCC(O)C(C14CC(c1ccoc1)OC4=O)C23CO (stereo not given) | inactive
C[C@@H]1O[C@@H](O[C@H]2[C@H](O[C@H]3[C@H](O[C@H]4CC[C@@]5(C)C(CC[C@]6(C)C5CC=C5[C@@H]7CC(C)(C)C[C@@H](O)[C@]7(C)CC[C@]56C)[C@@]4(C)CO)O[C@H](C(=O)O)[C@@H](O)[C@@H]3O)O[C@H](CO)[C@H](O)[C@@H]2O)[C@H](O)[C@H](O)[C@H]1O (stereo not given in full) | inactive [at 9.27 µM]
C/C1=C\CC(C)(C)/C=C/C/C(C(=O)O)=C/CC1 | inactive
C=C1CC23CC1CCC2C12OC(=O)C(C)(C(O)C(O)C1O)C2C3C(=O)O (stereo not given) | inactive
C[C@@H]1CC2OC(=O)C3=C2C(CCC3O)[C@@]12C[C@@H](c1ccoc1)OC2=O (stereo not given in full) | inactive
C=C1CCC2(OC1)OC1CC3C4CC=C5CC(O)CC(O[C@@H]6OC[C@H](OC(=O)C(O)C(C)CC)[C@H](O)[C@H]6O[C@@H]6O[C@@H](C)[C@H](O)[C@@H](O)[C@H]6O)C5(C)C4CCC3(C)C1C2C (stereo not given in full) | inactive [at 9.27 µM]
Cc1ccc(C)c(NC(=O)CNS(=O)(=O)c2ccc3[nH]c(=O)oc3c2)c1 | inactive
Nc1nc(COC(=O)c2ccc([N+](=O)[O-])cc2)nc(Nc2ccccc2)n1 | inactive
CCN1CCN(C(=O)N[C@@H](C(=O)N[C@@H]2C(=O)N3[C@@H]2SC(C)(C)[C@@H]3C(=O)O)c2ccccc2)C(=O)C1=O | inactive
CC(=O)OC1C(C)C2C(OC3OC(CO)C(O)C(O)C3O)OC=C(C(=O)O)C2C1OC(=O)c1ccccc1 (stereo not given) | inactive [at 17.4 µM]
O=C(OC[C@H]1O[C@@H](Oc2ccccc2CO)[C@H](O)[C@@H](O)[C@@H]1O)c1ccccc1 | inactive
CC1(C)CC[C@]2(C(=O)O[C@@H]3O[C@H](CO[C@@H]4O[C@H](CO)[C@@H](O)[C@H](O)[C@H]4O)[C@@H](O)[C@H](O[C@@H]4O[C@H](CO)[C@@H](O)[C@H](O)[C@H]4O)[C@H]3O)CC[C@]3(C)C(=CCC4[C@@]5(C)CC[C@H](O[C@@H]6OC[C@@H](O)[C@H](O)[C@H]6O)[C@@](C)(C(=O)O)C5CC[C@]43C)[C@@H]2C1 (stereo not given in full) | inactive [at 9.27 µM]
C#CCCCn1cc(-c2cccc3c2N[C@@H](C)CC(=O)N3)cn1 | inactive
C/C(=C\CCC(C)(C)O)CCO[C@@H]1O[C@H](CO[C@@H]2O[C@@H](C)[C@H](O)[C@@H](O)[C@H]2O)[C@@H](O)[C@H](O)[C@H]1O | inactive [at 17.4 µM]
C/C(=C\C1CCC(C)C2CCC3(C)OC123)C(=O)O (stereo not given) | inactive
COc1cc(Nc2nc3c(s2)CCCC3c2ccccc2)ccc1-n1cnc(C)c1 (stereo not given) | inactive [at 9.27 µM]
COC1OC(=O)C2=C1C1(C)CCCC(C)(C)C1CC2O (stereo not given) | inactive
C=C1C2CCC3CC2(CC(O)C2(O)C1CC(OC1OC(CO)C(O)C(O)C1O)C2(C)C)CC3(C)O (stereo not given) | inactive [at 17.4 µM]
CCCN(CCN1CCN(c2ccccc2OC)CC1)C1CCc2ncsc2C1 (stereo not given) | inactive

Compound | outcome
C/C=C1\[C@H](O[C@@H]2O[C@H](CO)[C@@H](O)[C@H](O)[C@H]2O)OC=C(C(=O)O)[C@H]1CC(=O)OCCc1ccc(O)cc1 | inactive [at 17.4 µM]
CC1=CCC2C(C)(C)CCCC2(C)C1CC12OC1C(O)C(CO)=CC2O (stereo not given) | inactive
O=C(O)C(Cc1ccccc1)NC(=O)C1CCCN1 (stereo not drawn) (H-Pro-Phe-OH; configuration not given here) | inactive
CC(C)(O)c1ccc2c(c1)C(=O)C[C@H]1[C@](C)(C(=O)O)CCC[C@]21C | inactive
Cn1cc(-c2c[nH]c3ncnc(N4CCOCC4)c23)cn1 | inactive
COc1cccc(OC)c1-c1nc(C(=O)N[C@@H](CC(C)C)C(=O)O)cn1-c1ccnc2cc(Cl)ccc12 | inactive
COCCN1CCC(C(=O)NO)(S(=O)(=O)c2ccc(Oc3ccc(OC(F)(F)F)cc3)cc2)CC1 | inactive
CC(C)=CCC[C@@](C)(O)[C@H]1CC[C@]2(C)[C@@H]1[C@H](O)CC1[C@@]3(C)CC[C@H](O[C@@H]4O[C@H](CO)[C@@H](O)[C@H](O)[C@H]4O[C@@H]4O[C@H](CO)[C@@H](O)[C@H](O)[C@H]4O)C(C)(C)[C@@H]3CC[C@]12C (stereo not given in full) | inactive [at 17.4 µM]
CC(C)(OC1OC(CO)C(O)C(O)C1O)C1CCC(O)(CO)C2CC(=O)C(C)(O)C2C1 (stereo not given) | inactive [at 17.4 µM]
CCCCCOC(=O)Nc1nc(=O)n(C2O[C@H](C)[C@@H](O)[C@H]2O)cc1F (stereo not given in full) | inactive
C[C@H]1[C@H](C)CC[C@]2(C(=O)O)CC[C@]3(C)C(=CCC4[C@@]5(C)C[C@@H](O)[C@H](O)C(C)(C)C5CC[C@]43C)[C@H]12 (stereo not given in full) | inactive [at 17.4 µM]
C=C1Cc2c(Cl)cc3[nH]c4c5c3c2[C@@]2(O)[C@@H]1C[C@@H]2C(C)(C)O[C@H]5C1CC[C@@]2(O)[C@@]35O[C@@H]3[C@H]3OC(C)(C)[C@H]3O[C@H]5CC[C@]2(C)[C@@]41C (stereo not given in full) | inactive [at 17.4 µM]
O=C(O)CCc1c(C(=O)O)[nH]c2cc(Cl)cc(Cl)c12 | inactive [at 17.4 µM]
CCOC(=O)c1ccc(NC2CCCCC2)c(N)c1 | inactive
COC(=O)C(CC1(O)c2ccccc2N2C(=O)C(CC(C)C)NC21)n1cnc2ccccc2c1=O (stereo not given) | inactive [at 17.4 µM]
COc1cc(C(=O)OC[C@H]2O[C@@H](OC(C)(C)C(=O)O)[C@H](O)[C@@H](O)[C@@H]2O)cc(OC)c1O | inactive [at 17.4 µM]
CCc1nnc(NS(=O)(=O)c2ccc(NC(=S)NC(=O)/C=C/c3ccc(F)cc3)cc2)s1 | inactive
Cc1cc(-n2c(=O)[nH]c(=O)n(C)c2=O)ccc1Oc1ccc(SC(F)(F)F)cc1 | inactive
COC(=O)C1=CO[C@@H](O[C@@H]2O[C@H](CO)[C@@H](O)[C@H](O)[C@H]2O)[C@H]2[C@@H]1C=C[C@]21C=C([C@H](C)OC(=O)/C=C/c2ccc(O[C@@H]3O[C@H](CO)[C@@H](O)[C@H](O)[C@H]3O)cc2)C(=O)O1 | inactive [at 17.4 µM]
O=C(O)CC(CCc1ccccc1)OC1OC(CO)C(O)C(O)C1O (stereo not given) | inactive
